In PubChem BioAssay AID485367 (National Center for Advancing Translational Sciences (NCATS), 2010):
About 560 (0.17%) of roughly 330,000 compounds were called active. A call without a number means that no potency is given here. Inconclusive results (about 1%) are left out. Calls come from the whole dose curve; as a rule, active = well fitted inhibition curve with a large enough effect; inconclusive = small, poorly fitted or top-dose-only effect, or effect the other way; inactive = flat fitted curve, though single readings scatter. This excerpt belongs to a sample that is enriched for actives.

molecular target: ATP-dependent 6-phosphofructokinase (Trypanosoma brucei brucei) (UniProt O15648); assay: qHTS Assay to Find Inhibitors of T. brucei phosphofructokinase; note: nearly all actives have a fitted effect of over 60% in size; conditions: T. brucei PFK, ADP-Glo luminescence; series mostly up to 57.5 µM
Sequence (O15648 whole entry, looked up): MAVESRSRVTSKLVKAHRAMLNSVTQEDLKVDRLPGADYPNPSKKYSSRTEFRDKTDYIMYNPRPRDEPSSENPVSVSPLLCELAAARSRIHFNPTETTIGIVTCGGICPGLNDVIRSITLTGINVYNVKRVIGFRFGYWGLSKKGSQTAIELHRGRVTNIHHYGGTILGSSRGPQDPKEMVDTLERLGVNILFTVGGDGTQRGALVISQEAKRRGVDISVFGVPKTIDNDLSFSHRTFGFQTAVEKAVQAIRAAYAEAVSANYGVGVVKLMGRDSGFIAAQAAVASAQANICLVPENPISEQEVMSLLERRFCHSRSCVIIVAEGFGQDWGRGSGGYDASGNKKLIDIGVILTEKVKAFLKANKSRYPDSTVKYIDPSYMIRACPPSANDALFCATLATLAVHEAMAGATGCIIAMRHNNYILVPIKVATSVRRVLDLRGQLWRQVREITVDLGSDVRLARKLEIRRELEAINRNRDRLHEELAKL
Text: NIH Molecular Libraries Probe Production Network [MLPCN] NIH Chemical Genomics Center [NCGC] Grant: 1 R03 MH092153-01 PI Name: Malcolm Walkinshaw, University of Edinburgh NCGC Assay Overview: Various species of the protozoan family Trypanosomatidae are responsible for a range of serious human diseases in tropical and subtropical areas of the world. […] Many of the disorders caused by trypanosomatids are fatal if left untreated, but most currently used drugs are inefficient and toxic. […] Oxidative metabolism involving the mitochondrial tricarboxylic acid cycle and oxidative phosphorylation are repressed in these parasites, and recent RNA interference (RNAi) experiments have shown that even partial depletion of certain individual glycolytic enzymes can lead to the death of cultured parasites. One such glycolytic enzyme, phosphofructokinase (PFK), catalyzes the formation of fructose-1,6-bisphosphate (F1,6BP) and ADP from fructose-6-phosphate (F6P) and ATP, and in many metabolic circumstances makes an important contribution to the control of flux through the glycolytic pathway. As a specific glycolytic target, PFK is particularly attractive as it catalyzes the first irreversible step in glycolysis, and structural and kinetic studies have shown very substantial and essential differences from corresponding host enzymes, allowing for the discovery of parasite-selective inhibitors. The goal of this screen is to find small-molecule inhibitors of T. brucei PFK using a biochemical assay that measures PFK activity as a function of ADP production. A luminescence-based assay for T. brucei PFK activity has been developed which uses luciferase to detect production of ADP. Traditional luciferase-based nucleotide detection reagents rely on ATP production as a direct substrate for the luciferase reaction; however, PFK catalyzes the transfer of a phosphate from ATP to F6P, resulting in the net depletion of ATP. To directly measure the ADP product of the PFK reaction, we used the ADP-Glo detection kit (Promega), which utilizes two separate reactions to 1) deplete all remaining uncatalyzed ATP and 2) convert all remaining ADP to ATP, which is then detected through a traditional luciferase-coupled reaction. Compounds were screened as a concentration-titration series that ranged from 57 uM to 0.7 nM.
NCGC Assay Protocol Summary: NCGC Assay Protocol Summary: Substrate buffer was dispensed into white, solid 1536-well plates at 3uL/well in 0.1M triethanolamine (TEA) buffer, pH 8.0, containing final concentrations of 5 mM MgCl2, 0.01% Tween20, 0.5 mM fructose-6-phosphate (F6P) and 0.1mM ATP. Then, 23 nL of compounds or DMSO were delivered to each well using a pin tool. One uL T. brucei PFK (0.1M TEA, 0.01% Tween20, 0.1% bovine serum albumin (BSA) and 1.25nM PFK, final concentrations) was then dispensed, and plates were incubated at room temperature for 45 min. The luminescent detection reagent, ADP-Glo (Promega), was then added in two steps: the first reagent, ADP-Glo (which converts remaining uncatalyzed ATP), was added at 2.5uL/well and incubated for ten minutes at room temperature, and the second component, Kinase Detection reagent (which converts ADP to ATP as a substrate for luciferase-based luminescence), was added immediately after at 5uL/well, followed by one final ten minute room temperature incubation. The plates were measured on a ViewLux plate reader for luminescent signal using a clear filter with a one second exposure. The %Activity was determined from the corrected luminescence values. As no specific T. brucei PFK inhibitors have been identified in the literature, 1x (1.25nM) and 0x PFK enzyme controls (untreated) were included to normalize %Activity of identified inhibitors; 0x enzyme values corresponded to 100%Activity (full inhibition), while 1x PFK enzyme values were used to normalize 0%Activity (no inhibition). Concentration-response curves were fitted to the signals arising from the resulting luminescence. […]
Potency is the fitted concentration of half-maximal effect.

Structure (SMILES)	Potency
O=C(Cc1ccc([N+](=O)[O-])cc1)N/N=C/c1ccco1	19 µM (active)
CCOP(=S)(OCC)C(O)CCCCCn1c(=O)c(F)cn(C2CCCO2)c1=O (stereo not given)	inactive
CC(Cc1cccs1)NCc1ccc(Cl)cc1 (stereo not given)	inactive
CCOC(=O)C1SC2(C(F)(F)C(F)F)CC1(O)c1c(c(OC)c3occc3c1OC)O2 (stereo not given)	inactive
O=C1/C(=C\c2ccc3c(c2)OCO3)N2CCC1CC2	inactive
CCCCCCN=C(CC)c1c(O)n(CCCC)c(=O)[nH]c1=O	inactive
OC(Cn1c2ccccc2c2ccccc21)C[n+]1ccccc1 (stereo not given)	inactive
Cn1nnnc1NCc1ccc(Cl)c(Cl)c1	10.7 µM (active)
COc1ccc(CCn2c(O)c(C=NCCCn3ccnc3)c(=O)[nH]c2=O)cc1OC	inactive
Cc1ccc(-n2c(-c3ccc([N+](=O)[O-])cc3)nc3ccccc3c2=O)cc1	inactive
